Measurements as given in the supplement of paper PMC10681739.

What follows are sequences tested against RUNX1 (UniProt Q01196) (assay: RUNX1 binding intensity (PBM fluorescence), RUNX1 alone (arbitrary fluorescence units); higher = stronger binding). Conditions: RUNX1 concentration 2 nM; ETS1 concentration 0 nM.
Method: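 Cooperative gcPBM on 36-bp genomic probes with neighbouring ETS1 and RUNX1 sites. Recombinant human RUNX1 (2 nM) was incubated alone or with ETS1 (25 nM) and detected with anti-RUNX1 antibody plus Alexa488 secondary. Values are medians over 4 replicate spots; the RUNX1+ETS1 data were normalised to the RUNX1-only data. The probes sit in constant array flanks that are not printed.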
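Note: Full-length recombinant human RUNX1 bound to double-stranded 36-bp genomic probes on a high-density microarray, scored as Alexa488 fluorescence per spot via anti-RUNX1 antibody, median of four replicate spots.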

Chain of RUNX1 (Q01196 whole entry): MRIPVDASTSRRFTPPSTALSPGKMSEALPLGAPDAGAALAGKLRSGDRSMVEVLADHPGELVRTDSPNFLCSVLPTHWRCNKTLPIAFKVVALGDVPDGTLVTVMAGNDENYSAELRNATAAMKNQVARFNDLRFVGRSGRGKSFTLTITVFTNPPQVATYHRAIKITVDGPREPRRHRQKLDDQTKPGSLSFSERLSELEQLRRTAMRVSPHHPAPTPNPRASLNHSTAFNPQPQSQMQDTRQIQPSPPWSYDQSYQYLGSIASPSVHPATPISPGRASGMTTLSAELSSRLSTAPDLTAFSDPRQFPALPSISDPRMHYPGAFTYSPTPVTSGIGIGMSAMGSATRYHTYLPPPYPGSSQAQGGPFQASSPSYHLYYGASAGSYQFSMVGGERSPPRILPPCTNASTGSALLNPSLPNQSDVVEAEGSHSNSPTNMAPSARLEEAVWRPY

Sequence | RUNX1 binding intensity
AGGGAACAGGAAATGCAAAAAACCACAAGGGACAAG | 2050
ACCTTGCCTAGAGGAAGTGGTTTTTCGAATCTGAGT | 739
TCTCTTCCGTTCTCTGGTAGCTTTGTGGTAGCTTTG | 1350
GGCCTGTCACACACAGGAAGCGGTCACAGAAAAGCT | 795
GACAATGAGCGCACAGGATGTGGTTTGGCGGCAGGG | 854
CATTTCAGTCCAGGATGTGGGTGCACACACCGCTTC | 798
CCTTCCTTCCTGCTGTGTACGTTGTGGTCACAGCAC | 1240
AGGTTGAAAGCACTTCCGCTGCGGCCCCCGTAGGAA | 833
CCCGCTCACGCCGGAAGTGGTTTGCGTTTTCAAGAT | 741
CACTTCCTGTCAAAGCCAGTTCCTTAACCGCTTAGG | 948
TACGGGAACTTCCTTTTCTTGTGGTGTGGCCGGGTC | 873
GCGCGGACAGAGAAAGGATGTGGTATAGCAGAAAGT | 727
AATTGAGACAGGAAATGTTGGTTTGTGGTCAGGCAC | 1170
CATGCGTCACCTTCCTGTGTGGTCAGCAGTGCTTGC | 915
TCCTTAATGGTTCCGGCGGCAGGGACCGCAGCGACG | 824
GCTTGCTCCCACAGGAAACCGCAGGCTTCGGGCACA | 7370
GCCACATATTTCCTGTGACAACCCTGTGGTGTGGCT | 848
CAGAGAGCGGACTTCCGCGACGCGGGTAAGCCGGGC | 670
GCCGGAAGCCACGCAGGGCCACGTCTGCGGTTCTGA | 826
